Screening data from PubChem BioAssay.
DAX1 inh: DAX1 (NR0B1) inhibitors on StAR promoter, primary screen, cell-based, luminescence, SF-1 (NR5A1), full-length DAX-1; HEK293T StAR-luciferase reporter, SF-1/DAX-1 repression relief; inhibition, % at 6.8 µM; 1.1% of 370,000 active;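 active = inhibition above the mean over all tested compounds plus 3 SD, cut at about 3.6% in these data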;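 note: higher inhibition means more luminescence from relief of DAX-1 repression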
ssDAF-12 act: S. stercoralis DAF-12 nuclear receptor activators, primary screen, cell-based, luminescence, HEK293, GRIP1 co-expression, lit1-tk-luc; Nuclear hormone receptor DAF-12 (Strongyloides stercoralis); HEK293 ssDAF-12/GRIP1 lit1-tk-luc reporter; % of 3 µM dafachronic acid response; activation, % at 6.8 µM; 1% of 370,000 active; AID 652126, 2013;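 active = activation above the mean over all tested compounds plus 3 SD, cut at about 0.9% in these data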
hcDAF-12 act: H. contortus DAF-12 nuclear receptor activators, primary screen, cell-based, luminescence, HEK293, lit1-tk-luc reporter | HEK293 hcDAF-12 lit1-tk-luc reporter; 0% DMSO, 100% Δ7-dafachronic acid | activation, % at 6.8 µM | 1.4% of 370,000 active;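 active = activation above the mean of all tested compounds plus 3 SD, cut at about 5.5% in these data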
hgDAF-12 ag: H. glycines DAF-12 receptor agonists, primary screen, cell-based, luminescence, HEK293, GAL4 fusion, UAS-luciferase. Nuclear hormone receptor DAF-12 (Heterodera glycines), GAL4 fusion. HEK293 GAL4-hgDAF12 UAS-luciferase reporter, agonist luminescence; normalized to butyrate control. activation, % at 6.8 µM. 1.8% of 370,000 active;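 active = activation above a cutoff set at the mean of all screened compounds plus 3 SD, cut at about 10% in these data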
SMARCA2 act: SMARCA2 (BRM) function activators, primary screen, cell-based, luminescence, high throughput | AID 652017, 2013 | MG213 cells, MMTV-luciferase reporter, dexamethasone, overnight | 1% of 370,000 active | activation, % at 9.1 µM; in the data active = activation above about 7.8%
hgDAF12 conf: H. glycines DAF-12 receptor agonists, confirmation, cell-based, luminescence, HEK293, GAL4-LBD fusion | activation, % at 6.8 µM | HEK293 GAL4-hgDAF12 luciferase reporter, agonist mode; percent of butyrate response | 80% of 3,300 active | AID 743050, 2013 | shares compounds with hgDAF-12 ag;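 active = mean activation over triplicate wells above the hit cutoff derived from the earlier primary screen, cut at about 11% in these data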
LXR ag 2: LXR agonists, Gal4 luciferase reporter, confirmation, counter-screen for hgDAF-12 agonist project, cell-based, luminescence, HEK293, H. glycines campaign | shares compounds with hgDAF-12 ag | 24 h | activation, % at 6.8 µM | 3,300 tested, under 10 active | AID 743051, 2013;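 active = mean activation of the triplicate above a set limit carried over from the primary screen, none filed active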
Target sequence (P55055 whole entry, looked up, the tested form may be a part): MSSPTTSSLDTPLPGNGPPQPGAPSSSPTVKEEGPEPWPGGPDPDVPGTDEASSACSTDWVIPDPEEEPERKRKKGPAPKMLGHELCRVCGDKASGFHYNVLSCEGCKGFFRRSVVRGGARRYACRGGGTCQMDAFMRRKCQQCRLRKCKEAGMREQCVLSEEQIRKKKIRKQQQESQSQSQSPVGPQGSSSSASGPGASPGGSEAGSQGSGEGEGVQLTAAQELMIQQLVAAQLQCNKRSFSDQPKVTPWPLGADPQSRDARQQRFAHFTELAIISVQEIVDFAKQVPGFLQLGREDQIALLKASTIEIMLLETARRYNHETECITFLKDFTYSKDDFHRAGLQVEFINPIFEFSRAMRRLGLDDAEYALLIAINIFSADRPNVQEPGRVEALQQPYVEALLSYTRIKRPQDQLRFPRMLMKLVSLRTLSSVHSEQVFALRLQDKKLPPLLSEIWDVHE
Hits are given with their value; - = inactive; . = no result given. An excerpt weighted towards active compounds, which were near 4.2% of everything screened.

SMILES	DAX1 inh	ssDAF-12 act	hcDAF-12 act	hgDAF-12 ag	SMARCA2 act	hgDAF12 conf	LXR ag 2
COc1ccc(CCNC(=O)Nc2ccccc2[N+](=O)[O-])cc1	-	-	-	16	-	-	-
Nc1nc(N)nc(-c2cccc(Br)c2)n1	4.2	-	-	14	-	11	-
COc1cccc(C2c3[nH]c4ccccc4c3C[C@H]3C(=O)N(C4CC4)CC(=O)N23)c1 (stereo partly specified)	-	-	-	-	-	.	.
CCCCCCCCN1C(=O)[C@@H](CC(=O)NCCc2ccccc2OC)C[C@@]2(C(=O)OC)C1=C[C@H](C(C)C)O[C@@H]2C1CC1	-	-	-	-	-	.	.
Cc1nc2c(oc3ccccc32)c(=O)o1	-	-	6.1	14	-	-	-
CCc1ccc(/C=C\C(=O)N2CCCC2)cc1	-	-	-	-	-	.	.
O=S1(=O)c2c(cccc2N2CCC[C@H]2CO)O[C@H]2CCN1C2	-	-	-	-	-	.	.
Cc1oc(-c2ccc(-c3ccccc3)cc2)nc1CN(C)C1CCOC1 (stereo unspecified)	-	-	-	15.8	-	14.3	-
Cc1ccc2nc(-c3ccc(NC(=O)CSc4nnc(Cc5cccs5)n4C)cc3)sc2c1	-	-	-	13.5	-	15.6	-
COCc1ccc(C(=O)N(C)CC2CCCN(CCc3ccc(Cl)cc3)C2)o1 (stereo unspecified)	-	-	-	-	-	.	.
Cc1ccc(-c2nc(-c3cccnc3)no2)cc1	-	-	-	14	-	18	-
Cc1cc(N2CCN(CC(C)(C)O)C[C@H]2C)ccc1N1CCN(Cc2ccccc2)[C@H](C)C1	-	-	-	-	-	.	.
O=C(NCc1ccccc1)C(c1ccc(C(F)(F)F)cc1)n1c(=O)c(-c2ccco2)nc2ccccc21 (stereo unspecified)	-	-	-	-	-	.	.
Cc1ccc(C)n1-c1nccc(-c2cccs2)n1	-	-	-	-	-	.	.
Cc1ccc(CN2CCCCC(NC(=O)c3cccc(C(F)(F)F)c3)C2=O)cc1 (stereo unspecified)	-	-	-	-	-	.	.
Cc1ccc(NC(=O)NCC2CC2(Cl)Cl)cc1 (stereo unspecified)	-	-	-	13	-	-	-
COCCNC(=O)/C(C#N)=C/c1cc(C)n(C2CCCCC2)c1C	4.0	-	-	20	-	-	-
CSCCC(NC(=O)c1cccc([N+](=O)[O-])c1)c1nc2ccccc2[nH]1 (stereo unspecified)	-	-	-	-	-	.	.
Cc1cc(N2CCN(C(=O)OC(C)(C)C)C[C@H]2C)ccc1N1CCN(Cc2ccccc2)[C@@H](C)C1	-	-	-	-	-	.	.
Cc1cc(C)n2nc(SCC(=O)Nc3ccc(O)cc3)nc2n1	-	-	-	14.7	-	-	-
COc1ccccc1Cc1c(-c2ccc(Cl)cc2)nc2ccc(C)cn12	-	1.2	6.1	13.6	-	14.6	-
COC(=O)[C@]12C[C@H](CC(=O)NCC34CC5CC(CC(C5)C3)C4)C(=O)N(Cc3cccc4ccccc34)C1=C[C@H](C1CCCC1)O[C@@H]2C	-	-	-	-	-	.	.
CCOc1ccccc1NC(=O)CSc1nnc(SCc2ccccc2)s1	-	-	-	-	-	.	.
CC1=NN(C(N)=S)C(=O)C1N=Nc1ccccc1C (stereo unspecified)	-	-	-	-	-	.	.
O=C(Nc1ccc(NC(=O)c2ccccc2F)cn1)c1ccco1	-	-	-	14.4	-	-	-
SMILES	DAX1 inh	ssDAF-12 act	hcDAF-12 act	hgDAF-12 ag	SMARCA2 act	hgDAF12 conf	LXR ag 2
CCOC(=O)C1CSCCS(=O)(=O)N1Cc1ccccc1F (stereo unspecified)	-	-	-	-	-	.	.
C#CCN(C[C@H]1[C@H](OC(=O)NC2CCCC2)[C@H](OC(=O)NC2CCCC2)C[C@@H](C(=O)OC)[C@H]1C(=O)OC)S(=O)(=O)c1ccc(C)cc1	-	-	-	-	-	.	.
COC(=O)[C@]12C[C@H](CC(=O)NCCCN3CCCC3=O)C(=O)N(CCC3=CCCCC3)C1=C[C@H](C1CCCC1)O[C@@H]2C	-	-	-	-	-	.	.
c1ccc(-c2noc(-c3cccnc3)n2)nc1	-	-	-	14	-	12	-
CCc1ccc(NC(=O)Nc2cccs2)cc1	-	-	-	14	-	18	-
c1ccc(-c2cc3nccc(-c4ccccn4)n3n2)cc1	-	-	-	23	-	16	-
CCCCn1nnnc1C(c1cc2ccccc2o1)N(C)Cc1ccccc1 (stereo unspecified)	-	-	-	-	-	.	.
O=C(CC1CCCCC1)Nc1nc2ccccc2s1	-	-	-	13.6	-	16.8	-
O=C(Nc1ccc(Cl)cc1)c1ccc2nsnc2c1	-	-	-	18	-	15	-
COc1ccc(NC(=O)c2ccc(OC(F)F)cc2)cc1Cl	3.7	1.4	-	16.6	-	12.2	-
CC(=O)c1cccc(NC(=O)Nc2ccc3c(c2)OCO3)c1	-	-	-	14	-	14	-
CC(C)c1cc(C(C)C)c(S(=O)(=O)NCC(=O)N2CCN(c3ncccn3)CC2)c(C(C)C)c1	-	-	-	-	-	.	.
O=[N+]([O-])c1ccc(/C=N/NC(=S)Nc2ccccc2F)o1	-	-	-	-	-	.	.
O=C(Nc1ccc2c(c1)OCCO2)c1ccc(Cl)c(Cl)c1	-	-	-	15	-	17	-
Cc1c(C(=O)NCc2ccc([N+](=O)[O-])cc2)sc(=O)n1Cc1ccc2c(c1)OCO2	-	-	-	-	-	.	.
CC(=O)c1cccc(NC(=S)NCCC2=CCCCC2)c1	-	-	-	-	-	.	.
Cc1ccc(C(=O)N/N=C/c2ccc(N3CCOCC3)cc2)c(C)c1	-	-	-	14.4	-	-	-
O=C(O)CCC(=O)Nc1ccccc1C(=O)NCCc1ccccc1	-	-	5.9	19	-	-	-
Nc1ccc2nc(-c3cccs3)[nH]c2c1	-	-	-	-	-	.	.
O=C(N[C@H](Cc1ccccc1)C(=O)NCc1ccco1)[C@H]1O[C@@H](n2ccc(=O)[nH]c2=O)[C@H](O)[C@@H]1O	-	-	-	-	-	.	.
COc1ccc(C(C)(O)c2nc(-c3ccc(F)cc3OC)cs2)cc1 (stereo unspecified)	-	-	-	-	-	.	.
Cc1c[nH]c2cccc(-c3ccccc3)c12	-	-	-	-	-	.	.
Cc1ccccc1S(=O)(=O)Nc1nc2ccccc2nc1N1CCc2ccccc2C1	-	-	-	14	-	-	-
O=C(NNC(=S)Nc1ccc(Cl)cc1)c1cccs1	-	-	-	14	-	-	-
CC(C)(C)c1ccc(NC(=O)Nc2ccc(F)cc2)cc1	3.6	-	-	15	-	15	-
Cc1ccccc1CNC(=O)C1CCCN(c2ncccn2)C1 (stereo unspecified)	-	-	-	-	-	.	.
